Where “and” joins values, the source holds several entries; their conditions need not be identical. Equal values may be shown once. About 2,000 (36%) of roughly 5,500 compounds were called active. Inconclusive results (about 18%) are left out. No stated cut-off is given here; in the data, active means normalized growth mostly below about 0.91 (no sharp cut-off); inconclusive means no clear call, values can overlap the other calls; inactive means mostly above about 0.92. The list shows a part of the results.
Test: chemical genetic growth profiling, strain panel (AID 1159580);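 further: tested at 20 µM; growth read once vehicle control cultures reached saturation at 30 °C; 1 = growth at the plate median or of vehicle wells; lower values mean less growth of the strain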
Settings: S. cerevisiae deletion strains, growth OD

Measured: normalized growth

CCN(CC)Cc1ccc(Nc2ccnc3cc(Cl)ccc23)cc1O
inactive: locus YAL021C, strain ccr4, hits give low values 0.986 | locus YAL026C, strain drs2, hits give low values 1.03 | locus YAL030W, strain snc1, hits give low values 1 | locus YBL061C, strain skt5, hits give low values 1.03 | locus YBR009C, strain hhf1, hits give low values 0.96 | locus YBR021W, strain FUR4, hits give low values 0.995 | locus YBR023C, strain chs3, hits give low values 1.03 | locus YBR171W, strain sec66, hits give low values 1.05 | locus YBR229C, strain ROT2, hits give low values 1 | locus YBR231C, strain swc5, hits give low values 0.989 | locus YBR279W, strain paf1, hits give low values 1.01 | locus YCL011C, strain gbp2, hits give low values 1 | locus YCL016C, strain dcc1, hits give low values 1.02 | locus YCL029C, strain bik1, hits give low values 1 | locus YCL061C, strain MRC1, hits give low values 1.01 | locus YCL069W, strain vba3, hits give low values 1.02 | locus YCR088W, strain abp1, hits give low values 1.03 | locus YDL005C, strain med2, hits give low values 1.04 | locus YDL035C, strain GPR1, hits give low values 1.01 | locus YDL040C, strain nat1, hits give low values 1 | locus YDL074C, strain BRE1, hits give low values 1 | locus YDL101C, strain DUN1, hits give low values 1.01 | locus YDL185W, strain tfp1, hits give low values 0.997 | locus YDL192W, strain arf1, hits give low values 0.999 | locus YDR001C, strain nth1, hits give low values 1.03 | locus YDR069C, strain doa4, hits give low values 1.01 | locus YDR101C, strain arx1, hits give low values 0.988 | locus YDR137W, strain rgp1, hits give low values 1.07 | locus YDR150W, strain NUM1, hits give low values 1.01 | locus YDR159W, strain sac3, hits give low values 0.941 | locus YDR162C, strain NBP2, hits give low values 1.02 | locus YDR195W, strain ref2 0.971 | locus YDR297W, strain sur2, hits give low values 1.02 | locus YDR318W, strain mcm21, hits give low values 1 | locus YDR334W, strain swr1, hits give low values 1.02 | locus YDR335W, strain msn5, hits give low values 1.03 | locus YDR388W, hits give low values 0.998 | locus YDR502C, strain sam2, hits give low values 0.997 | locus YEL003W, strain gim4, hits give low values 1.01 | locus YEL037C, strain rad23, hits give low values 1.03 | locus YEL061C, strain CIN8 (second series), hits give low values 1.01 | locus YEL061C, strain CIN8, hits give low values 1 | locus YER015W, strain faa2, hits give low values 1 | locus YER016W, strain bim1, hits give low values 1.03 | locus YER110C, hits give low values 0.999 | locus YER111C, strain swi4, hits give low values 1.03 | locus YER155C, strain BEM2 (second series), hits give low values 0.865 | locus YER155C, strain BEM2, hits give low values 1 | locus YER167W, strain BCK2, hits give low values 1.01 | locus YFR010W, strain ubp6, hits give low values 0.992 | locus YGL078C, strain dbp3, hits give low values 1 | locus YGL086W, strain mad1, hits give low values 0.996 | locus YGL167C, strain pmr1, hits give low values 1.01 | locus YGL173C, strain kem1, hits give low values 0.991 | locus YGL227W, strain vid30, hits give low values 1.01 | locus YGL240W, strain doc1, hits give low values 0.958 | locus YGL248W, strain PDE1, hits give low values 1.01 | locus YGL253W, strain hxk2, hits give low values 1.01 | locus YGR078C, strain PAC10, hits give low values 1 | locus YGR135W, strain pre9, hits give low values 0.994 | locus YGR229C, strain SMI1, hits give low values 1.02 | locus YGR252W, strain gcn5, hits give low values 0.96 | locus YHR013C, strain ard1, hits give low values 0.96 | locus YHR027C, strain rpn1, hits give low values 1.01 | locus YHR030C, strain SLT2, hits give low values 1.01 | locus YHR079C, strain IRE1 (second series), hits give low values 0.999 | locus YHR079C, strain IRE1, hits give low values 1.07 | locus YHR094C, strain hxt1, hits give low values 0.998 | locus YHR129C, strain ARP1, hits give low values 1 | locus YHR142W, strain chs7, hits give low values 1.03 | locus YHR200W, strain rpn10, hits give low values 0.997 | locus YIL066C, strain RNR3, hits give low values 1.02 | locus YIL073C, strain SPO22, hits give low values 1.01 | locus YIL125W, strain kgd1, hits give low values 1 | locus YIR030C, strain dcg1, hits give low values 0.997 | locus YJL092W, strain hpr5, hits give low values 1.01 | locus YJL095W, strain BCK1 (second series), hits give low values 1.01 | locus YJL095W, strain BCK1, hits give low values 1 and 1.05 | locus YJL115W, strain asf1, hits give low values 1.04 | locus YJL129C, strain trk1, hits give low values 1.01 | locus YJL134W, strain LCB3, hits give low values 1.01 | locus YJL154C, strain vps35, hits give low values 1.02 | locus YJL164C, strain tpk1, hits give low values 1 | locus YJL166W, strain qcr8, hits give low values 0.992 | locus YJL168C, strain set2, hits give low values 1 | locus YJL187C, strain SWE1 (second series), hits give low values 1 | locus YJR043C, strain POL32, hits give low values 0.996 | locus YJR066W, strain TOR1, hits give low values 0.992 | locus YJR075W, strain HOC1, hits give low values 1.01 | locus YKL009W, strain mrt4, hits give low values 0.997 | locus YKL068W, hits give low values 0.996 | locus YKL085W, strain MDH1 (second series), hits give low values 0.995 | locus YKL085W, strain MDH1, hits give low values 0.995 | locus YKL160W, strain elf1, hits give low values 1.04 | locus YKL190W, strain CNB1, hits give low values 1.01 | locus YKR001C, strain vps1, hits give low values 0.999 | locus YKR026C, strain gcn3, hits give low values 1.03 | locus YKR091W, strain srl3, hits give low values 1.02 | locus YLL001W, strain dnm1, hits give low values 1.01 | locus YLL026W, hits give low values 1.02 | locus YLL041C, strain sdh2, hits give low values 1.03 | locus YLR027C, strain aat2, hits give low values 1.01 | locus YLR039C, strain RIC1, hits give low values 1.01 | locus YLR058C, strain SHM2, hits give low values 1.01 | locus YLR102C, strain apc9, hits give low values 0.993 | locus YLR113W, strain HOG1, hits give low values 1.06 | locus YLR221C, strain rsa3, hits give low values 0.987 | locus YLR258W, strain gsy2, hits give low values 1.03 | locus YLR262C, strain YPT6 (second series), hits give low values 1.02 | locus YLR262C, strain YPT6, hits give low values 1.06 | locus YLR268W, strain sec22, hits give low values 0.993 | locus YLR320W, strain mms22, hits give low values 0.939 | locus YLR330W, strain CHS5, hits give low values 1.01 | locus YLR342W, strain FKS1 (second series), hits give low values 0.984 | locus YLR342W, strain FKS1, hits give low values 1.01 | locus YLR357W, strain rsc2, hits give low values 1.06 | locus YLR370C, strain arc18, hits give low values 1.02 | locus YLR371W, strain rom2, hits give low values 1 | locus YLR384C, strain iki3, hits give low values 1.01 | locus YLR418C, strain cdc73, hits give low values 0.98 | locus YML016C, strain PPZ1, hits give low values 1 | locus YML032C, strain rad52, hits give low values 0.99 | locus YML120C, strain ndi1, hits give low values 1.02 | locus YML124C, strain tub3, hits give low values 1.01 | locus YMR058W, strain fet3, hits give low values 0.93 | locus YMR078C, strain ctf18, hits give low values 1 | locus YMR125W, strain sto1, hits give low values 1.05 | locus YMR129W, hits give low values 1.02 | locus YMR205C, strain PFK2, hits give low values 0.983 | locus YMR223W, strain ubp8, hits give low values 1 | locus YMR231W, strain pep5, hits give low values 1.01 | locus YMR307W, strain GAS1, hits give low values 1.01 | locus YNL067W, strain RPL9B, hits give low values 1 | locus YNL071W, strain lat1, hits give low values 1.03 | locus YNL128W, strain TEP1, hits give low values 1.02 | locus YNL153C, strain GIM3, hits give low values 0.987 | locus YNL183C, strain NPR1, hits give low values 1 | locus YNL209W, strain ssb2, hits give low values 1.01 | locus YNL233W, strain BNI4, hits give low values 1 | locus YNL248C, strain rpa49, hits give low values 1.03 | locus YNL250W, strain rad50, hits give low values 0.997 | locus YNL271C, strain bni1, hits give low values 1.03 | locus YNL298W, strain CLA4, hits give low values 1.01 | locus YNL307C, strain MCK1, hits give low values 0.997 | locus YNL322C, strain KRE1 (second series), hits give low values 1.05 | locus YNR049C, strain mso1, hits give low values 1.01 | locus YNR052C, strain pop2, hits give low values 1 | locus YOL006C, strain TOP1, hits give low values 1.04 | locus YOL012C, strain htz1 1.13 | locus YOL147C, strain pex11, hits give low values 0.996 | locus YOR001W, strain rrp6, hits give low values 0.995 | locus YOR061W, strain CKA2, hits give low values 1.01 | locus YOR069W, strain VPS5, hits give low values 1 | locus YOR070C, strain gyp1, hits give low values 1.02 | locus YOR080W, strain dia2, hits give low values 1.01 | locus YOR083W, strain WHI5, hits give low values 0.986 | locus YOR106W, strain vam3, hits give low values 1.05 | locus YOR136W, strain idh2, hits give low values 0.995 | locus YOR144C, strain elg1, hits give low values 0.99 | locus YOR184W, strain ser1, hits give low values 0.992 | locus YOR231W, strain MKK1, hits give low values 1.05 | locus YOR265W, strain rbl2, hits give low values 1 | locus YOR270C, strain vph1, hits give low values 1.05 | locus YOR290C, strain snf2, hits give low values 1.02 | locus YOR316C, strain cot1, hits give low values 0.997 | locus YPL051W, strain arl3, hits give low values 1.01 | locus YPL078C, strain atp4, hits give low values 1.03 | locus YPL106C, strain sse1, hits give low values 1.05 | locus YPL240C, strain hsp82, hits give low values 1.02 | locus YPL241C, strain CIN2, hits give low values 1.01 | locus YPL256C, strain CLN2, hits give low values 1.01 | locus YPR119W, strain clb2, hits give low values 1 | locus YPR141C, strain kar3, hits give low values 1.01 | locus YPR163C, strain tif3, hits give low values 1.01 | locus YPR167C, strain met16, hits give low values 1 | strain wtn01, hits give low values 1
active: locus YDR392W, strain spt3, hits give low values 0.737
